Measured values from the supplement of paper PMC11624193, “Coupling cellular drug-target engagement to downstream pharmacology with CeTEAM” (Nature Communications, 2024).
Structures can show the parent of a compound that is named as a salt. Values without a mark were called inactive.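 The calls were made as follows: active = log2 fold change beyond 2 SD from the library mean after excluding viability outliers; inactive = within 2 SD.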

Target: PARP1 L713F-nLuc biosensor (HCT116) (UniProt P09874)
Assay: PARP1 L713F-nLuc/akaLuc ratio relative to DMSO control (biosensor stabilization) (fold change); higher = more PARP1 biosensor stabilization (target engagement / stabilizer), active = hit call of the paper
Conditions: stock concentration (mM; final µM = stock mM x 1): 10; 24 h

PARP1 L713F-nLuc biosensor (HCT116), sequence (P09874 whole entry L713F, looked up): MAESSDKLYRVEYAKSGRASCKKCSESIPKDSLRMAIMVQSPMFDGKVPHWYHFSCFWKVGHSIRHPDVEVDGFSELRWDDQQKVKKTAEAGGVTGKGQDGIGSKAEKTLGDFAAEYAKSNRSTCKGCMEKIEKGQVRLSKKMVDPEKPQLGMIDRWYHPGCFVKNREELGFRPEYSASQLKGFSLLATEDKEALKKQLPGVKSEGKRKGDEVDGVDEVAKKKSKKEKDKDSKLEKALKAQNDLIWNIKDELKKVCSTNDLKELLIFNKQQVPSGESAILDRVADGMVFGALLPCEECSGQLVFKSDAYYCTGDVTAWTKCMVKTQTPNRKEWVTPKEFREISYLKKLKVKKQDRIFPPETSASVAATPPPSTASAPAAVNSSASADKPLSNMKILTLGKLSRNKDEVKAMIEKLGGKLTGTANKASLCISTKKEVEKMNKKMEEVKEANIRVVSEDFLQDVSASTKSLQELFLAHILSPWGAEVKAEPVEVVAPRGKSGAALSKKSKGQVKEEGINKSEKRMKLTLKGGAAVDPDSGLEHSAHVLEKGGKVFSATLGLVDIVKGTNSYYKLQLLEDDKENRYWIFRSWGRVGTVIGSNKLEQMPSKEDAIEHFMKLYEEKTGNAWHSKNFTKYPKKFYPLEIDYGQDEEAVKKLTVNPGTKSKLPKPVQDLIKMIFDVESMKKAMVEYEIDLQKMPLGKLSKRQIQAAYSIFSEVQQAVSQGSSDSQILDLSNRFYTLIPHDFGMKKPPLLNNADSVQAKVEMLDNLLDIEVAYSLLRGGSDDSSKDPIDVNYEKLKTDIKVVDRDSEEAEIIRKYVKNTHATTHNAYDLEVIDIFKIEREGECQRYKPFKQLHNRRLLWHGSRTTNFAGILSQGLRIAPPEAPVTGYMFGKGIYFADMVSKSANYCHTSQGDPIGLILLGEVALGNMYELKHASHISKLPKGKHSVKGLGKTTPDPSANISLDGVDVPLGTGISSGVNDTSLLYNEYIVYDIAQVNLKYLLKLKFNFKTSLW

First: C[C@@H]1CCN(C(=O)CC#N)C[C@@H]1N(C)c1ncnc2[nH]ccc12 [Tofacitinib]
Second: Cc1cccc(-c2nn3c(c2-c2ccnc4ccc(C(N)=O)cc24)CCC3)n1
The “PARP1 L713F-nLuc/akaLuc ratio” value of the first is higher: 0.723 for the first, 0.664 for the second.

Compared with CN1CCN(c2cccc(Nc3nc4c(-c5ccc(S(C)(=O)=O)cc5)cccn4n3)c2)CC1, Cc1nn(C)cc1-c1nc2c(N3CCN(Cc4ccc(Cl)cc4)CC3)c(Cl)cnc2[nH]1 is higher in “PARP1 L713F-nLuc/akaLuc ratio” value: 0.968 for the first, 0.979 for the second.

First: Cc1cc(Nc2nc(CC3(C(=O)O)CCN(C(=O)c4cccc(Cl)c4Cl)CC3)ccc2F)n[nH]1
Second: CCN(CC)Cc1cc(Nc2ccnc3cc(Cl)ccc23)ccc1O [Amodiaquine (dihydrochloride)]
The “PARP1 L713F-nLuc/akaLuc ratio” value of the first is higher: 1.6 for the first, 1.11 for the second.

Compared with Nc1ccn([C@@H]2O[C@H](CO)[C@@H](O)C2(F)F)c(=O)n1 [Gemcitabine], NCCNS(=O)(=O)c1cccc2c(Cl)cccc12 [A-3 (hydrochloride)] is higher in “PARP1 L713F-nLuc/akaLuc ratio” value: 0.416 for the first, 0.846 for the second.

Going from COc1cc2c(NC3CCN(C(C)C)CC3)nc(C3CCCCC3)nc2cc1OCCCN1CCCC1 to O=C(Nc1ccc2c(O)cc(S(=O)(=O)O)cc2c1)Nc1ccc2c(O)cc(S(=O)(=O)O)cc2c1 [AMI-1 (free acid)], the “PARP1 L713F-nLuc/akaLuc ratio” value rises from 0.748 to 1.04.

In the case of Cc1nc(Nc2n[nH]c3c2CN(C(=O)N[C@H](CN(C)C)c2ccccc2)C3(C)C)c2sccc2n1, the “PARP1 L713F-nLuc/akaLuc ratio” value is reported as 5.51 (active).
In the case of CCC(Sc1nnc2c(n1)[nH]c1ccccc12)C(=O)N1c2ccccc2Sc2ccccc21 (configuration not stated) [Inauhzin], the “PARP1 L713F-nLuc/akaLuc ratio” value is reported as 0.33 (active).
